Dicer processing – human Dicer pre-microRNA cleavage inhibition; Q9UPY3; cat-ELCCA pre-miR-21 Dicer processing, chemiluminescence; stronger effect = higher value; z-score at 25 µM; 47,000 tested, 6% active; in the data active means z-score above about 3, passing the limit was not always enough;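 further: plate controls were vehicle for no effect and no enzyme for full effect; higher signal means more uncleaved substrate so more Dicer inhibition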
* hit, by the source's call. The full list was thinned out, with hits kept by preference.

SMILES | Dicer processing
O=S1(=O)/N=C(/O)c2ccccc2Sc2ccccc21 | 3.5*
COc1ccc(NC(=O)Nc2c(C)noc2-c2ccccc2)cc1 | 1.5
O=S(=O)(c1ccc2ccccc2c1)N1CCN(Cc2ccc3c(c2)OCO3)CC1 | 6.6*
Cc1cccc(C)c1Nc1nc2c(C)cc(C)c(C)c2s1 | 4.2*
CC(C)(C)C(=O)NCCNC(=O)c1nonc1N | 0.96
CCCCCNC(=O)Cn1cnc2c1c(=O)n(C)c(=O)n2C | -0.48
O=C1CCS(=O)(=O)c2ccc(Cl)cc21 | 0.59
Cn1c2ccc(Br)cc2c2cc(Br)cc(Br)c21 | -0.48
Cc1ccc(C(=O)CSc2nnc(C)n2-c2ccc(OCc3ccccc3)cc2)cc1 | -0.35
Cc1ccc(-c2csc3nc(-c4cccs4)oc(=O)c23)cc1 | 5.4*
Cc1sc(NC2=NS(=O)(=O)c3ccccc32)nc1-c1ccccc1 | 0.26
Cc1cccc2c1N[C@H](c1ccc(C(=O)O)cc1)C1CC=CC21 (stereo not given in full) | 0.98
Cc1ccccc1-n1c(=S)[nH]c2sc(-c3ccccc3)cc2c1=O | 2.5
CCc1cccc(CC)c1NC(=O)C(Sc1ccccn1)c1ccccc1 (stereo not given) | 1.6
Cc1ccc2nc3c(c(C(=O)O)c2c1)CCCC3 | -0.76
N/C(=N\OC(=O)c1ccc([N+](=O)[O-])cc1)c1cccc(-n2cccc2)c1 | -0.23
COc1ccc(C2Nc3ccc(Br)cc3C(c3ccccc3)N2CC(=O)O)cc1 (stereo not given) | 0.57
COc1ccccc1NC(=O)N1c2ccccc2Sc2ccccc21 | 3.1*
CC(C)(C)OC(=O)N/N=C\c1cccc2ccccc12 | -1.2
c1ccc2c(c1)c1ccccc1n2CN1CCCCC1 | 0.24
CCOc1cc(C2Nc3c(C)cccc3-c3cc(C)nn32)ccc1O (stereo not given) | 3.6*
CCOC(=O)c1sc(=S)n(-c2cc(C)ccc2C)c1N | 5.2*
COc1ccc(-c2cc(NS(=O)(=O)c3cccc(F)c3)n(-c3ccc(Cl)c(Cl)c3)n2)cc1 | -0.11
CC1=NN(c2ccccc2)C(=O)/C1=C1/SC(C(=O)c2ccccc2)=NN1c1ccc(Cl)cc1 | -1.2
CCOc1ccc(C2c3c(oc4ccccc4c3=O)C(=O)N2c2nnc(C)s2)cc1 (stereo not given) | -1.2
SMILES | Dicer processing
Cc1ccc(C2C3=C(CCCC3=O)Nc3ncnn32)cc1 (stereo not given) | 1.1
CC(=O)c1cc(Cl)cc(Cl)c1OC(=O)c1ccccc1Cl | -0.57
COc1ccccc1C1CC(=O)C2=C(C1)NC(C)=C(C(=O)OC(C)C)C2c1coc2ccccc2c1=O (stereo not given) | 0.03
Cc1ccc(S(=O)(=O)Nc2cc(Cl)c3oc4c(c3c2)C(=O)CCC4)c(C)c1 | 3.1*
Cc1cccc2c1N(C(=S)Nc1ccccc1Cl)CCC2 | 1.6
Cc1coc(C)c1C(=O)CC1(O)C(=O)N(C(C)C)c2ccccc21 (stereo not given) | 0.24
Cc1cc(=O)oc2cc(NS(=O)(=O)c3cccs3)ccc12 | -1.8
CCn1/c(=C\C=[N+](C)C)c2cccc3cccc1c32 | 0.21
COCCOC(=O)c1c(C)oc2ccc(NS(=O)(=O)c3cccc4ccccc34)cc12 | 0.82
CCOc1ccc(C2CC(=O)NC(SCC(=O)OC(C)C)=C2C#N)cc1 (stereo not given) | 0.96
O=C(c1nn2c(c1Cl)NC(c1ccc(F)cc1)CC2C(F)(F)F)N1CCCCC1 (stereo not given) | 8.8
COc1ccc(C2C(C(=O)OC3CCCCC3)=C(C)NC3=C2C(=O)CCC3)cc1Br (stereo not given) | -0.61
Cc1ccc2c(c1)-c1cc(C)nn1C(c1ccc(O)cc1)N2 (stereo not given) | 0.19
N#Cc1c(F)ccc(NC(=O)Nc2ccc(Cl)cc2)c1F | -0.58
N/C(=N\C(=O)N1CCOCC1)c1ccccc1OC(F)(F)F | -0.73
O=C1C(=O)N(CCCN2CCOCC2)C(c2ccc(Cl)cc2)/C1=C(\O)c1ccc(F)cc1 (stereo not given) | -0.47
Cc1cc(C)cc(NC(=O)N(CCC(=O)O)Cc2ccccc2)c1 | -0.25
Cc1nc(-c2ccc(-c3ccccc3)cc2)cs1 | 0.49
COc1ccc(-n2c(/C=C/N(C)C)c([N+](=O)[O-])c3ccc(O)c(CN(C)C)c32)cc1 | 3.5*
COC(=O)CCS(=O)(=O)c1ccc(Br)cc1 | 2.1
Cc1nc(-c2ccc(Oc3ncc(C(F)(F)F)cc3Cl)cc2)no1 | -0.42
COc1ccc(C2C(C#N)=C3N=C(N)c4ccccc4N3C3=C2C(=O)CCC3)cc1 (stereo not given) | 1.5
NNC(=O)c1ccc([N+](=O)[O-])cc1Cl | -0.83
CCOC(=O)CSc1nnc2c(n1)[nH]c1ccccc12 | -0.83
O=C(CCSc1nc(-c2ccco2)cc(C(F)(F)F)n1)Nc1ccccc1 | -0.26
SMILES | Dicer processing
NC(=O)CSc1nnnn1-c1ccccc1 | 4.9*
O=C(COc1ccc(F)cc1)N(Cc1cccs1)C1CCS(=O)(=O)C1 (stereo not given) | 1.4
COc1cc(NC(=O)C(=O)NC2CC(C)(C)NC(C)(C)C2)c(OC)cc1Cl | 1
CC(=O)c1ccc(Br)s1 | -0.92
O=C(O)Cc1csc2ccc(Cl)cc12 | 0.54
CN(C)/C=N/S(=O)(=O)c1ccccc1 | 1.1
COc1ccccc1-c1nn(-c2cccc(C(F)(F)F)n2)c(=O)o1 | -0.1
Cc1ccc(-c2nnc3c4ccccc4c(C)nn23)cc1S(=O)(=O)N1CCC(C)CC1 | 5.5*
CO[C@H]1/C=C/O[C@@]2(C)Oc3c(C)c(O)c4c(O)c(c5c(nc6cc(C)ccn65)c4c3C2=O)NC(=O)/C(C)=C\C=C\[C@H](C)[C@H](O)[C@@H](C)[C@@H](O)[C@@H](C)[C@H](OC(C)=O)[C@@H]1C | 0.32
Oc1c(C(Nc2ccc(Cl)cc2)c2cccnc2)ccc2cccnc12 (stereo not given) | 15
C=CCc1c(O)ccc2c(C)cc(=O)oc12 | 0.42
c1ccc2c(c1)NC(c1ccc3c(c1)CCO3)n1cccc1-2 (stereo not given) | 3.4*
CCOC(=O)C(=Cc1cc(C)c(C)o1)C(=O)OCC | 0.15
O=C1CC(S(=O)(=O)c2ccccc2)C(=O)N1c1cc(Cl)cc(Cl)c1 (stereo not given) | -0.04
CCCOc1ccccc1C1C(C(=O)OCCOCC)=C(C)NC2=C1C(=O)CC(C)(C)C2 (stereo not given) | -0.54
O=c1[nH][nH]c(=S)n1-c1ccc(Cl)c(Cl)c1 | 0.41
Nc1ccc(-c2nc3c(Cl)c(N)ccc3[nH]2)cc1 | 3.4*
Cc1c2c(=O)n(-c3ccccc3)[nH]c2cc(=O)n1Cc1ccco1 | 3.3*
Fc1cccc(Cl)c1CSc1ccc(C(F)(F)F)cn1 | 0.24
Cc1ccc(-c2cc(O)cc3sc(=O)oc23)cc1 | 8.1*
N#Cc1c(OCC(F)(F)F)ccc(S(=O)(=O)Oc2cccc(C(F)(F)F)c2)c1OCC(F)(F)F | 0.08
CCOC(=O)C(=CNNS(=O)(=O)c1cc(C(F)(F)F)cc(C(F)(F)F)c1)C(=O)OCC | -0.88
N/C(=N\C(=O)N1CCOCC1)c1ccccc1 | -0.12
COc1ccc(C2N=C(N)Nc3nc4ccccc4n32)c(OC)c1 (stereo not given) | 0.18
Fc1ccc(OCc2nc(-c3ccc(-n4cccc4)cc3)no2)cc1 | 1.1
SMILES | Dicer processing
Cc1cc(C)c2nc(NC3=NC(c4ccccc4)CC(=O)N3)nc(C)c2c1 (stereo not given) | 3.5*
Cc1cc(C)cc(SCC(=O)NNC(=O)COc2ccc(C)c3c2CCC3)c1 | -0.1
COC(=O)c1c(C)oc2ccc(OC(=O)c3c(C)oc4ccc(OC(C)=O)cc34)cc12 | 1
COc1ccc(C2Nc3c(C)cccc3-c3cc(C)nn32)c(OC)c1 (stereo not given) | -0.71
Cc1cccc(Nc2nc(-c3ccc(O)c(O)c3)cs2)n1 | 5.2*
CCCCn1c(C2CC(=O)N(c3ccccc3)C2)nc2ccccc21 (stereo not given) | -1.2

From PubChem BioAssay
